These results are taken from PubChem BioAssay.

Molecules are shown by their SMILES.

Sequence of Focal adhesion kinase 1 (Homo sapiens) (Q05397 whole entry, looked up): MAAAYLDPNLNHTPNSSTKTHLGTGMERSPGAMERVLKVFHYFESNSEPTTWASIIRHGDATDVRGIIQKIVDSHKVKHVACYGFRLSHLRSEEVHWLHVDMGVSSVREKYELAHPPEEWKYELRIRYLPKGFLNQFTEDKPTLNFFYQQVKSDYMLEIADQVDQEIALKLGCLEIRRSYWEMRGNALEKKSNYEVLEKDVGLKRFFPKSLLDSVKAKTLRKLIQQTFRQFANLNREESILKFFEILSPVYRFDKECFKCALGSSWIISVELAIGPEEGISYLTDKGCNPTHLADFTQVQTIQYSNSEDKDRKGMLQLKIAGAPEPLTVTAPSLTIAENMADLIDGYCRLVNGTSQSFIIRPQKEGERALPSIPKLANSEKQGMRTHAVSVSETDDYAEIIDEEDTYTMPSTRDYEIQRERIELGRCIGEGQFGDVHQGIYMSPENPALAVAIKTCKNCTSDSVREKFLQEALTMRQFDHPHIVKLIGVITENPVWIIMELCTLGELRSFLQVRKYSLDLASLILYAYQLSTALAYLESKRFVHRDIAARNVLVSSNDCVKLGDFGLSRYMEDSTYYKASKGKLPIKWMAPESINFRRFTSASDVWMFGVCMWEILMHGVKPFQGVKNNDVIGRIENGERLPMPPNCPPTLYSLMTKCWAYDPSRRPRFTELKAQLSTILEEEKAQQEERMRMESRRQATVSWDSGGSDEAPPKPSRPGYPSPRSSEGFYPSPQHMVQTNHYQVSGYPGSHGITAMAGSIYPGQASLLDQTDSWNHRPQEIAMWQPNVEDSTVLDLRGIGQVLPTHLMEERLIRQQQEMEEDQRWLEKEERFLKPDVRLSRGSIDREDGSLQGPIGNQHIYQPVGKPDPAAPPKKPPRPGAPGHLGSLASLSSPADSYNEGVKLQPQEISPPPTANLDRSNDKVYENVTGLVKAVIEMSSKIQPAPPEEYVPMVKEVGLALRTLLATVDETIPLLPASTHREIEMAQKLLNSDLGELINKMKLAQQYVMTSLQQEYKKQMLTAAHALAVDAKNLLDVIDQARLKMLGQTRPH

One assay concerns Human papillomavirus type 1a E7 protein (residues 1-88). Description: HPV1a E7 small-molecule binders, primary screen, biochemical, small-molecule microarray, residues 1-88, 635 nm (AID 1129). As to conditions: small-molecule microarray binding, fluorescence 635 nm; higher = more signal.
On to `Cc1cc(C)cc(N2C(=O)CSC2c2cccc([N+](=O)[O-])c2)c1` (stereo not given), for which the composite z-score was found to be 1.22.
The compound `COCCOC(=O)N1C(=O)[C@@]2(c3cc(C#CC4(O)CCCCCC4)ccc31)[C@H](c1ccc(O)cc1)N1[C@H](c3ccccc3)[C@H](c3ccccc3)OC(=O)[C@H]1[C@@H]2C(=O)NC[C@H](O)c1ccccc1` displayed a composite z-score of 1.16.
On the same count and under the same terms, for `COC(=O)c1cn(C[C@@H](Cc2ccccc2)NC(=O)N[C@H](CO)CCc2oc(C(C)=O)c(C(=O)OC)c2C(=O)OC)nn1` the value was 0.533; for `COC(=O)[C@@]1(Cc2ccccc2)[C@H]2c3cc(C(=O)N(C)C)n(Cc4c(CO)[nH]cc(C)c4=O)c3C[C@H]2CN1C(=O)c1ccccc1`, 0.677.
Still for that read-out and setting: for `CC(=O)NCCCC[C@@H]1NC(=O)[C@@H]2C[C@H](C(=O)NCCCC[N+](C)(C)C)[C@H](c3ccc(O)cc3)N2C1=O` the value was -0.882.
The same measure, in the same setting: for `COc1ccc([Si](C)(C)[C@@H]2[C@@H](CC(=O)N3Cc4ccccc4C[C@H]3CO)O[C@]3(C(=O)N(C)c4ccccc43)[C@H]2C)cc1` the value was 1.17; for `COCCOC(=O)N1C(=O)[C@@]2(c3cc(C#CC4=CCCCC4)ccc31)[C@H](C(N)=O)[C@H]1C(=O)O[C@H](c3ccccc3)[C@H](c3ccccc3)N1[C@@H]2c1ccccc1OCCO`, 1.21.
`COC(=O)[C@@]1(Cc2ccc(OC)cc2)[C@@H]2C(=CC(=O)[C@H]2CC(=O)C(=O)N(C)C)CN1C(=O)c1ccccc1` had a composite z-score of 1.23.

The next assay addresses Focal adhesion kinase 1 (Homo sapiens) (UniProt Q05397). As to the kind of experiment: PTK2 protein binding on printed compound slides – biochemical, small-molecule microarray, 635/667 nm fluorescence, BSA, DTT, primary screen (AID 1130).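 Also: composite of spot emission at 667 nm and signal to noise over triplicate slides.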 As to conditions: 635 nm fluorescence, higher = more signal.
On to `CC[C@H]1C2=C3C(CC[C@H]4C(OCc5ccc(F)cc5C(F)(F)F)OC[C@](C)([C@@H]34)N(C(=O)OC(C)(C)C)C2)C(COC)C1COC` (stereo not given in full), for which the composite z-score was -0.093.
On the same count and under the same terms, for `CC(C)N1C(=O)C[C@@](C(=O)NCCCN(C)C)(c2ccc([N+](=O)[O-])cc2)[C@H]1c1ccc(CO)cc1` the value was -0.519; for `NC(=O)NCC#Cc1ccc2c(c1)[C@]1(C(=O)N2)[C@H](C(=O)NC[C@H](O)c2ccccc2)[C@H]2C(=O)O[C@H](c3ccccc3)[C@H](c3ccccc3)N2[C@@H]1c1ccc(OCCO)cc1`, -0.0193.
Same read-out and setting: for `Cc1ccccc1C(O)C1C=CC2C(=O)N(C)C(=O)C2N1N(c1ccccc1)c1ccccc1` (stereo not given) the value was -0.128; for `C=CCC(OC(C)=O)[C@@H]1[C@@H](N(Cc2cc3ccccc3o2)C(=O)c2ccc(C)cc2)c2cc(OCCCO)ccc2N1C(=O)Cc1ccc(OC)cc1` (stereo not given in full), 0.0903.
For `COC(=O)C1=CC(CCCO)=CC(C2CC2)N(C)C=C1C(=O)OC` (stereo not given), the composite z-score was found to be 0.623.
`COc1cc2c(cc1OC)CN(C(=O)[C@@H]1[C@H]3C(=O)O[C@H](c4ccccc4)[C@H](c4ccccc4)N3[C@H](c3ccc(OCCO)cc3)[C@@]13C(=O)Nc1ccc(C#CC4(O)CCCCCC4)cc13)CC2` came in with a composite z-score of -0.226.
Still for that read-out and setting: for `COc1cc(OC)c(C(O)C2C=CC3C(=O)N(c4ccccc4)C(=O)C3N2Nc2ccccc2)cc1Br` (stereo not given) the value was 0.531; for `COc1ccc([Si](C)(C)[C@@H]2[C@@H](CC(=O)N(CCO)Cc3ccccc3)O[C@]3(C(=O)N(Cc4cccc(N5C(=O)c6cccc7cccc5c67)c4)c4ccccc43)[C@H]2C)cc1`, 0.994; for `COC(=O)c1c2oc(c1C(=O)OC)C(=O)N(C)Cc1cn(nn1)C[C@H](Cc1ccccc1)NC(=O)N[C@H](CO)CC2`, -0.27.
Same read-out and setting: for `O=C(CS)NCCCCCCNC(=O)[C@H]1C[C@H]2C(=O)N[C@@H](Cc3ccccc3)C(=O)N2[C@H]1c1ccc(O)cc1` the value was 0.904.
On the same count and under the same terms, then `O=C1C2C=CC(C(O)c3ccccc3)N(Nc3ccccc3F)C2C(=O)N1c1ccccc1` (stereo not given), with 0.0669; and `CC(C)(C)N1CC=CC23O[C@@H]4C=CCOC(=O)[C@@H]4[C@H]2C(=O)N(CCCCCCO)[C@@H]3C1=O` (stereo not given in full), with 0.527.
As to `CCCCO[C@H]1C[C@H]2C(I)=C[C@@H]1C(=O)[C@]21CO1`, the composite z-score amounted to 0.047.
Turning to `C=CCOC(=O)[C@H]1[C@@H]2C(=O)O[C@@H](c3ccccc3)[C@@H](c3ccccc3)N2[C@@H](c2ccc(OCCOC(=O)[C@@H]3C[C@@H]4C(=O)N5CCC[C@H]5C(=O)N4[C@@H]3c3ccc(O)cc3)cc2)[C@]12C(=O)Nc1ccc(I)cc12`, the composite z-score turned out to be 0.0398.
For the compound `C=CCOC(=O)[C@H]1[C@@H]2C(=O)O[C@@H](c3ccccc3)[C@@H](c3ccccc3)N2[C@@H](c2ccc(OCCOC(=O)[C@H]3C[C@H]4C(=O)N[C@@H](CCCCNC(C)=O)C(=O)N4[C@H]3c3ccc(O)cc3)cc2)[C@]12C(=O)Nc1ccccc12`, the composite z-score is 0.765.
The compound `CCOc1cc(C(O)C2C=CC3C(=O)N(C)C(=O)C3N2Nc2ccccc2)ccc1O` (stereo not given) came in with a composite z-score of 0.327.
